Results: PubChem BioAssay (NCATS)
Inconclusive results are not listed. Active and inactive are the calls of the source. The call rests on the fitted dose curve; in most records, active means well fitted cell-killing curve with a large enough effect; inconclusive means small, poorly fitted or top-dose-only effect, or effect the other way; inactive means no such curve, though single readings can be large or run the other way.

Test: Quantitative High-Throughput drug screen in 47 multiple myeloma cell lines against the NCATS MIPE library collection: KMS20_JCRB cell viability assay (AID 1918973); further: nearly all actives have a fitted effect of over 45% in size
Settings: CellTiter-Glo ATP, 48 h; series mostly up to 45.8 µM; viability (% of DMSO): at the top concentration
Excerpt: PI: Beverly A. Mock Ph.D.
Laboratory of Cancer Biology and Genetics,
Center for Cancer Research, National Cancer Institute,
National Institute of Health, Bethesda, Maryland
Drug resistance and disease progression are common in multiple myeloma (MM) patients, underscoring the need for new therapeutic combinations. […] We hypothesized that effective combinations would reduce MYC expression and enhance p16 activity. […] These preclinical data identify potentially useful drug combinations for evaluation in drug-resistant MM and reveal potential mechanisms of combined drug sensitivity.
Described herein is the primary MIPE qHTS used to cherrypick compounds. Validated compounds were then further tested for potential synergistic activiy.
[1] Peat TJ, Gaikwad SM, Dubois W, Gyabaah-Kessie N, Zhang S, Gorjifard S, Phyo Z, Andres M, Hughitt VK, Simpson RM, Miller MA, Girvin AT, Taylor A, Williams D, D'Antonio N, Zhang Y, Rajagopalan A, Flietner E, Wilson K, Zhang X, Shinn P, Klumpp-Thomas C, McKnight C, Itkin Z, Chen L, Kazandijian D, Zhang J, Michalowski AM, Simmons JK, Keats J, Thomas CJ, Mock BA. Drug combinations identified by high-throughput screening promote cell cycle transition and upregulate Smad pathways in myeloma. Cancer Lett. 2023 Aug 1;568:216284. doi: 10.1016/j.canlet.2023.216284. Epub 2023 Jun 24. PMID: 37356470; PMCID: PMC10408729.
SEQUENCE No. (e.g., 1, 2, 3, etc.); […] (e.g., Cells, Incubation, Reagent, etc.); VALUE and DESCRIPTION.
1; Cells; 5 uL; white, solid bottom 1536-well Greiner assay plate.
2; Compounds; 23 nL; Kalypsis pin tool (Wako USA) equipped with a 1536-well pin head to transfer to the assay plates.
3; Incubation; 48 hours; 37C incubation.
4; Reagent;5uL; CellTiter Glo (Promega).
5; Detector; 425V; Luminescence; Viewlux PerkinElmer.
NOTES (numbers refer to Sequence numbers above)
1. The cell-based screening methods employed in this study were like those previously published. Briefly, the corresponding myeloma cell lines were screened in 1,536-well plates with 500 cells, 5-uL per well for inhibition of cell viability (assessed by measuring ATP levels with CellTiterGlo).
2. NCATS MIPE 4.0 library of approved and investigational drugs were added using the Kalypsis pin tool. Wells treated with DMSO only for 100% viability and media only wells for 0% viability were used as controls.
3. The assay plates were covered and incubated for 48 hours in a 37C, 5% CO2 incubator with controlled humidity.
4. After 48 hours, CellTilter-GloTM luminescent substrate mix (Promega) reagent was added to the assay plate and plates we incubated for 5 min at room temperature.
5. Signal was measured as median relative luminescence units on a ViewLux (PerkinElmer) multiplate reader.
[1] Heske CM, Davis MI, Baumgart JT, Wilson K, Gormally MV, Chen L, Zhang X, Ceribelli M, Duveau DY, Guha R, Ferrer M, Arnaldez FI, Ji J, Tran HL, Zhang Y, Mendoza A, Helman LJ, Thomas CJ. Matrix Screen Identifies Synergistic Combination of PARP Inhibitors and Nicotinamide Phosphoribosyltransferase (NAMPT) Inhibitors in Ewing Sarcoma. Clin Cancer Res. 2017 Dec 1;23(23):7301-7311. doi: 10.1158/1078-0432.CCR-17-1121. Epub 2017 Sep 12. PMID: 28899971; PMCID: PMC6636827.
Potency means the concentration at half of the fitted maximal effect.

SMILES	Potency	viability (% of DMSO)
Nc1nc(Cl)nc2c1ncn2[C@H]1C[C@H](O)[C@@H](CO)O1	1.48 µM (active)	
O=c1oc2cc(O)ccc2s1		82% (inactive)
CCN(CC)C(=S)SSC(=S)N(CC)CC	0.001 µM (active)	
O=C(c1ccccc1)c1ccc2n1CCC2C(=O)O (stereo not given)	8.33 µM (active)	
Cc1cc(C2CCCCC2)n(O)c(=O)c1	11.8 µM (active)	
CC[C@]1(O)C[C@H]2CN(CCc3c([nH]c4ccccc34)[C@@](C(=O)OC)(c3cc4c(cc3OC)N(C=O)[C@H]3[C@@](O)(C(=O)OC)[C@H](OC(C)=O)[C@]5(CC)C=CCN6CC[C@]43[C@@H]65)C2)C1	0.0148 µM (active)	
CCOC(=O)C1=C[C@@H](OC(CC)CC)[C@H](NC(C)=O)[C@@H](N)C1		144% (inactive)
O=C(O)c1cccc(-c2noc(-c3ccccc3F)n2)c1		121% (inactive)
Nc1nc(N)c(N=O)c(OCC2CCCCC2)n1	4.69 µM (active)	
Nc1ncn([C@H]2C[C@H](O)[C@@H](CO)O2)c(=O)n1	0.132 µM (active)	
COC(=O)C1=C(C)NC(C)=C(C(=O)OC(C)C)C1c1cccc2nonc12 (stereo not given)	20.9 µM (active)	
CCCCC(CC)COC(=O)C(C#N)=C(c1ccccc1)c1ccccc1 (stereo not given)		106% (inactive)
CCC1=C(C)CN(C(=O)NCCc2ccc(S(=O)(=O)NC(=O)NC3CCC(C)CC3)cc2)C1=O (stereo not given)		124% (inactive)
CCN(CC)CCOc1ccc(Cc2ccccc2)cc1		104% (inactive)
Cc1cc(Cl)ccc1OCCCC(=O)NO	4.18 µM (active)	
CCOc1cc(CC(=O)N[C@@H](CC(C)C)c2ccccc2N2CCCCC2)ccc1C(=O)O	0.59 µM (active)	
CCOC(=O)c1c(C)n(C)c2ccc(O)cc12		101% (inactive)
Cc1cc(=O)c2c(O)c3c(O)cc(=O)c4c3c3c(cc(O)c1c23)C(C)(C)C=4O	0.0187 µM (active)	
Cc1nc2n(c(=O)c1CCN1CCC(c3noc4cc(F)ccc34)CC1)CCCC2		117% (inactive)
CN(C)c1ccc2nc3ccc(=[N+](C)C)cc-3sc2c1	2.64 µM (active)	

SMILES	Potency	viability (% of DMSO)
Cc1cc2c(s1)Nc1ccccc1N=C2N1CCN(C)CC1		117% (inactive)
c1ccc2[nH]c(-c3cscn3)nc2c1		118% (inactive)
Oc1ccc2ccccc2c1SSc1c(O)ccc2ccccc12	9.35 µM (active)	
COc1cc2c(cc1OC)C1CC(=O)C(CC(C)C)CN1CC2 (stereo not given)		82.3% (inactive)
Cc1cc(O)c2c(c1)C(=O)c1cc(O)cc(O)c1C2=O		128% (inactive)
CCc1nc(N)nc(N)c1-c1ccc(Cl)cc1		79.7% (inactive)
COc1cc(C(C)=O)ccc1OCCCN1CCC(c2noc3cc(F)ccc23)CC1	16.6 µM (active)	
NNc1nncc2ccccc12		89.1% (inactive)
Clc1ccc2c(N3CCN(CCCN4CCN(c5ccnc6cc(Cl)ccc56)CC4)CC3)ccnc2c1		106% [at 23.2 µM] (inactive)
N=C(N=C(N)N)N1CCOCC1		115% (inactive)
O=C(NOCC1CC1)c1ccc(F)c(F)c1Nc1ccc(I)cc1Cl	0.59 µM (active)	
O=Nc1c(-c2c(O)[nH]c3cc(Br)ccc23)[nH]c2ccccc12	5.9 µM (active)	
O=c1c(O)c(-c2cc(O)c(O)c(O)c2)oc2cc(O)cc(O)c12		115% (inactive)
CCN(CC)CCOc1ccc(Nc2ncc3cc(-c4c(Cl)cccc4Cl)c(=O)n(C)c3n2)cc1	0.001 µM (active)	
Cc1cccc(CN2CCN(C(c3ccccc3)c3ccc(Cl)cc3)CC2)c1 (stereo not given)	6.62 µM (active)	
O=c1ccc2ccc(O)c(O)c2o1	16.6 µM (active)	
COc1ccccc1N1CCN(CCN(C(=O)C2CCCCC2)c2ccccn2)CC1	5.26 µM (active)	
Cc1cc(=O)oc2cc(O)ccc12		99.8% (inactive)
NC(=NCc1ccccc1)NC(=O)c1nc(Cl)c(N)nc1N	7.43 µM (active)	
O=P(O)(O)C(O)(Cn1ccnc1)P(=O)(O)O		86.6% [at 23.2 µM] (inactive)
